# Compounds without any hit were thinned out: in the full panel of roughly 83,000, 20% have a hit.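 Testing used 96-well plates and a 48-hour single-concentration exposure. Example: -40 means 40% of the starting cells died.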 Values without a mark were called inactive. Activity calls are given as the source filed them. Rule for the calls: active = growth percent below 10; inactive = the rest.
# Legend:
# Assay in all cases: NCI-60 one-dose screen, 48 h (100 = growth as untreated, 0 = no growth, -100 = all killed)
# [1] = system: SK-MEL-2 melanoma; settings: 10 µM unless noted
# [2] = system: SN12C renal; settings: 10 µM unless noted
# [3] = system: UO-31 renal; settings: 10 µM unless noted
# [4] = system: TK-10 renal; settings: 10 µM unless noted
# [5] = system: ACHN renal; settings: 10 µM unless noted
# [6] = system: CAKI-1 renal; settings: 10 µM unless noted
# [7] = system: HL-60(TB) leukemia; settings: 10 µM unless noted
# [8] = system: CCRF-CEM leukemia; settings: 10 µM unless noted
# [9] = system: MOLT-4 leukemia; settings: 10 µM unless noted
# [10] = system: SR leukemia; settings: 10 µM unless noted
# [11] = system: RPMI-8226 leukemia; settings: 10 µM unless noted
# [12] = system: OVCAR-8 ovarian; settings: 10 µM unless noted
# [13] = system: OVCAR-5 ovarian; settings: 10 µM unless noted
# [14] = system: OVCAR-4 ovarian; settings: 10 µM unless noted
# [15] = system: SK-OV-3 ovarian; settings: 10 µM unless noted
# [16] = system: IGROV1 ovarian; settings: 10 µM unless noted
# [17] = system: OVCAR-3 ovarian; settings: 10 µM unless noted
# [18] = system: HS 578T breast; settings: 10 µM unless noted
# [19] = system: A498 renal; settings: 10 µM
# [20] = system: EKVX NSCLC; settings: 10 µM unless noted
Compound,growth [1],growth [2],growth [3],growth [4],growth [5],growth [6],growth [7],growth [8],growth [9],growth [10],growth [11],growth [12],growth [13],growth [14],growth [15],growth [16],growth [17],growth [18],growth [19],growth [20]
COc1cc(/C=C\c2cc(OC)c(OC)c(OC)c2)cc(NS(=O)(=O)c2cccc(Cl)c2)c1OC,23.5%,27.7%,32.1%,63.3%,16.4%,11.4%,4.54% (active),9.72% (active),9.29% (active),10.6%,18.1%,18.2%,19.5%,37.4%,16.9%,26.3%,-36.3% (active),45.4%,–,–
CC1CN1CCCCN1CC1C (configuration not stated),80.6%,109%,98.4%,88.8%,107%,102%,77.4%,–,86.2%,81.5%,94.4%,102%,102%,112%,103%,107%,103%,–,107%,–
COc1ccc(/C=C\c2cc(OC)c(OC)c(OC)c2)cc1OCC(=O)Nc1nc2ccc(C(F)(F)F)cc2s1,-2.78% (active),45.8%,21%,8.6% (active),38.2%,24.5%,11.8%,–,16.3%,26.5%,21.2%,17.5%,94.1%,57.4%,10.8%,19.3%,-51.8% (active),-8.14% (active),14.3%,–
C/C1=C/C(=O)O[C@@H]2C[C@@H](CC[C@H](C)/C=C\C=C\CC1)O[C@@](O)([C@@H]1CSC(=O)N1CO)C2,–,47.8%,-83.5% (active),-39.1% (active),10.6%,-48.3% (active),28.2%,11.1%,33.4%,–,50.7%,42.8%,-3.16% (active),20.4%,-14.1% (active),–,–,-48.7% (active),-46.2% (active),6.56% (active)
O=[N+]([O-])CC(O)C(Cl)(Cl)Cl (configuration not stated),150%,106%,80.2%,110%,96.5%,–,–,-21.1% (active),107%,98.5%,71.7%,116%,93.6%,94.2%,100%,102%,–,–,–,–
COc1cc2c(cc1OCCCCCn1c(-c3ccco3)nc3ccccc31)N=C[C@@H]1CCCN1C2=O,–,15.8%,-23.9% (active),-1.37% (active),10.2%,12%,-27.4% (active),29.8%,6.41% (active),0.702% (active),28%,18.6%,7.02% (active),11.2%,42.3%,-59.8% (active),12.9%,14.7%,-39.6% (active),22.7%
Cn1cc(C2=C(c3cn(C4CCN(Cc5ccccn5)CC4)c4ccccc34)C(=O)NC2=O)c2ccccc21,–,81.1%,48.4%,56.3%,63.8%,50.8%,39.8%,112%,85.7%,7.89% (active),107%,78.8%,31.2%,76.8%,83.5%,33.9%,90.3%,–,88.1%,83.4%
COC(=O)[C@H](Cc1c[nH]c2ccccc12)NC(=O)[C@@H](OC)[C@@H]1Cc2cc3cc(OC4CC(OC5CC(O)C(O)C(C)O5)C(O)C(C)O4)c(C)c(O)c3c(O)c2C(=O)[C@H]1OC1CC(OC2CC(OC3CC(C)(O)C(O)C(C)O3)C(O)C(C)O2)C(O)C(C)O1 (some centres not stated),–,10.6%,-6.63% (active),8.12% (active),0.567% (active),19.5%,-8.66% (active),5.66% (active),0.755% (active),4.93% (active),-5.61% (active),11%,15.3%,0.345% (active),–,23.4%,4.79% (active),-13.6% (active),-52.8% (active),3.61% (active)
COC(=O)[C@@H](C)C[C@H](Cc1ccccc1)NC(=O)c1csc([C@@H](C[C@H](C(C)C)N(C)C(=O)[C@@H](NC(=O)[C@H]2CCCCN2C)C2CCCCC2)OC(C)=O)n1,11.2%,12.6%,31.7%,–,11.4%,14.5%,-51.9% (active),0.645% (active),3.17% (active),4.79% (active),4.31% (active),14.6%,23.1%,36.7%,-1.95% (active),22.3%,-21.5% (active),-6.6% (active),-10.2% (active),–
CNC(=O)Oc1cccc(C(F)(F)F)c1,–,93.7%,96.3%,105%,114%,117%,114%,90.6%,97.1%,111%,87.4%,87.6%,114%,114%,108%,120%,125%,121%,106%,139%
O=C(CC1(O)C(=O)Nc2ccc(Br)cc21)c1ccc(C(=O)NCC2CCC3(CC2)OOC2(CCCCC2)OO3)cc1 (configuration not stated),–,59.1%,-82.4% (active),72.5%,-40.8% (active),0.714% (active),-39.2% (active),-34.4% (active),-29.4% (active),-38.7% (active),-27.4% (active),41.7%,95.8%,48.7%,70.6%,14.8%,8.92% (active),62.9%,84.7%,-36.4% (active)
CC[C@H](C)[C@H](NC(=O)c1ccccn1)C(=O)N(C)[C@H](C[C@@H](OC(C)=O)c1nc(C(=O)N[C@@H](Cc2ccccc2)C[C@H](C)C(=O)OC)cs1)C(C)C,-8.78% (active),46.9%,42.2%,–,40.2%,–,-21.2% (active),7.71% (active),19.5%,–,19.9%,22.6%,49.6%,47.8%,41.2%,28.4%,-22.5% (active),-1.12% (active),-5.19% (active),–
CC1(C)N=C(N)N=C(N)N1c1ccc(OCCCNC(=O)Nc2ccc(S(=O)(=O)F)cc2)c(Cl)c1,–,23.8%,83.6%,33.3%,26.4%,92.1%,31.8%,24.2%,33.4%,–,24.6%,31.5%,48%,54.3%,58.5%,17.9%,27.4%,83.6%,85.3%,53%
COC(C(=O)[C@@H](O)[C@@H](C)O)[C@@H]1Cc2cc3cc(O[C@H]4C[C@@H](O[C@H]5C[C@@H](O)[C@H](O)C(C)O5)[C@H](O)C(C)O4)c(C)c(O)c3c(O)c2C(=O)[C@H]1O[C@H]1C[C@@H](O[C@H]2C[C@@H](O[C@H]3C[C@@H](O)[C@@H](O)C(C)O3)[C@@H](O)C(C)O2)[C@H](O)C(C)O1 (some centres not stated),–,7.47% (active),-3.24% (active),12.1%,0.535% (active),12.6%,30.5%,29.4%,23.9%,14.3%,9.15% (active),2.92% (active),13.7%,25.2%,25.5%,18.2%,4.91% (active),14.5%,-39.9% (active),24.4%

# From PubChem BioAssay (NCI)
